Assay results taken from PubChem BioAssay (Tox21).
Records with an inconclusive call do not appear. Active and inactive are the calls of the source. Unless noted, the call rests on the fitted dose curve; in most records, active means well fitted curve in the direction sought with a large enough effect in the repeat runs; inconclusive means weak or mixed curves; inactive means no such curve, though single readings can be large; an effect the other way counts as inactive or inconclusive.

Assays:
[1] = qHTS assay to identify small molecule antagonists of the estrogen related receptor (ERR) signaling pathway from Tox21 library - cell viability counter screen (AID 1224834); further: nearly all actives have a fitted effect of over 30% in size
How it was run: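 Compounds in DMSO were pinned onto ERR cells that had been incubated for 6 h, and the plates were held at 37 C for 17.5 h. CellTiter-Fluor reagent was then added and fluorescence was measured after 30 min.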

[2] = biological target: Luciferin 4-monooxygenase (Photinus pyralis) (UniProt P08659); assay: qHTS assay to identify small molecule inhibitors of firefly luciferase (AID 1224835); further: nearly all actives have a fitted effect of over 25% in size; further: potency means the concentration at half of the fitted maximal effect; on activity change, negative = inhibition: series mostly up to about 120 µM
Luciferin 4-monooxygenase (Photinus pyralis), sequence (P08659 whole entry, looked up): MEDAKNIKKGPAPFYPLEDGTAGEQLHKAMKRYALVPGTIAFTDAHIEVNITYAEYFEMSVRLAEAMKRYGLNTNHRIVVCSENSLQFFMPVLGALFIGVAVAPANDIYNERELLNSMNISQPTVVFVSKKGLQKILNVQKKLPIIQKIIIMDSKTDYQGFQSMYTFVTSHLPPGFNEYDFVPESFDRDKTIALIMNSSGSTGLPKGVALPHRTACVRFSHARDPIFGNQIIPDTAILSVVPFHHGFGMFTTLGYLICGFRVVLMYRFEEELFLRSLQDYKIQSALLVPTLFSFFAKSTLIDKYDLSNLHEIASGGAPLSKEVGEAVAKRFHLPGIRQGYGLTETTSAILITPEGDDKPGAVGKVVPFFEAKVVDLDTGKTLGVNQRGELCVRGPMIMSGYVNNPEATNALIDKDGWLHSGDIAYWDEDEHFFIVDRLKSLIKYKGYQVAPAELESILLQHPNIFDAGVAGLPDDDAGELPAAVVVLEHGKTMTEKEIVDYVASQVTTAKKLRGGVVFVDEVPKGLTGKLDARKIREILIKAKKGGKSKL
How it was run: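 Quantitative HTS format; KM concentrations of both substrates. Purified P. pyralis FLuc activity quantified from luminescence images.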

[3] = qHTS assay to identify small molecule agonists of the constitutive androstane receptor (CAR) signaling pathway - cell viability counter screen (AID 1224836); further: series mostly up to about 92 µM; nearly all actives have a fitted effect of over 45% in size
How it was run: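 Fluorescence from CellTiter-Fluor indicates live cells after 23 h exposure. The human hepatoma line expresses hCAR and a CYP2B6-2.2kb reporter. Incubation medium contains 0.75 uM PK11195 (final).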

[4] = qHTS assay to identify small molecule antagonists of the constitutive androstane receptor (CAR) signaling pathway - cell viability counter screen (AID 1224837); further: series mostly up to about 92 µM; nearly all actives have a fitted effect of over 45% in size
How it was run: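 Cells are seeded, rested 4 hr at 37 C/5% CO2, dosed with compound (15-point series) and 50 nM CITCO, incubated a further 23 hr, and then CellTiter-Fluor reagent is added before fluorescence is read. The line is HepG2 with stable hCAR and CYP2B6-2.2kb.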

[5] = biological target: Nuclear receptor subfamily 1 group I member 3 (Homo sapiens) (UniProt Q14994); assay: qHTS assay to identify small molecule antagonists of the constitutive androstane receptor (CAR) signaling pathway (AID 1224838);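 further: HepG2 cells stably expressing hCAR with CYP2B6 luciferase reporter stimulated by CITCO; nearly all actives have a fitted effect of over 40% in size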
Nuclear receptor subfamily 1 group I member 3 (Homo sapiens), sequence (Q14994 whole entry, looked up): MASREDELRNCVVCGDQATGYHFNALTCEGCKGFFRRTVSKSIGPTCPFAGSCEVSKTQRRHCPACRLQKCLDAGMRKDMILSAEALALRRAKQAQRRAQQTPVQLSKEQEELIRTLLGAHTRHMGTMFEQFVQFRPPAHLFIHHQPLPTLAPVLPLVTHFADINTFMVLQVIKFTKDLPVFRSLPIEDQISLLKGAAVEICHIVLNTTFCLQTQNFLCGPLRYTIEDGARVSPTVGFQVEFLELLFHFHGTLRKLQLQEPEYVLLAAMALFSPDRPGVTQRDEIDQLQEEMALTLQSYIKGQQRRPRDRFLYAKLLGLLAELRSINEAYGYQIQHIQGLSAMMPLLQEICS
How it was run: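 Luminescence from a CYP2B6-2.2kb promoter reporter in hCAR-expressing HepG2 cells reflects CAR signaling. Cells received compounds at 15 concentrations and 50 nM CITCO (final), then incubated 24 h at 37 C/5% CO2.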

[6] = biological target: Nuclear receptor subfamily 1 group I member 3 (Homo sapiens) (UniProt Q14994); assay: qHTS assay to identify small molecule agonists of the constitutive androstane receptor (CAR) signaling pathway (AID 1224839);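 further: HepG2 cells stably carrying human CAR and a CYP2B6 luciferase reporter; series mostly up to about 92 µM; nearly all actives have a fitted effect of over 15% in size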
How it was run: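 Stable hCAR/CYP2B6-2.2kb HepG2 line in DMEM with 10% FBS; compounds (15 concentrations) and 0.75 uM PK11195 final, 24 h at 37 C/5% CO2, then ONE-Glo luminescence after 30 min.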

[7] = biological target: Thyrotropin receptor (Homo sapiens) (UniProt P16473); assay: qHTS assay to identify small molecule agonists of the thyroid stimulating hormone receptor (TSHR) signaling pathway (AID 1224843; calls by dose curve; further: nearly all actives have a fitted effect of over 45% in size)
Thyrotropin receptor (Homo sapiens), sequence (P16473 whole entry, looked up): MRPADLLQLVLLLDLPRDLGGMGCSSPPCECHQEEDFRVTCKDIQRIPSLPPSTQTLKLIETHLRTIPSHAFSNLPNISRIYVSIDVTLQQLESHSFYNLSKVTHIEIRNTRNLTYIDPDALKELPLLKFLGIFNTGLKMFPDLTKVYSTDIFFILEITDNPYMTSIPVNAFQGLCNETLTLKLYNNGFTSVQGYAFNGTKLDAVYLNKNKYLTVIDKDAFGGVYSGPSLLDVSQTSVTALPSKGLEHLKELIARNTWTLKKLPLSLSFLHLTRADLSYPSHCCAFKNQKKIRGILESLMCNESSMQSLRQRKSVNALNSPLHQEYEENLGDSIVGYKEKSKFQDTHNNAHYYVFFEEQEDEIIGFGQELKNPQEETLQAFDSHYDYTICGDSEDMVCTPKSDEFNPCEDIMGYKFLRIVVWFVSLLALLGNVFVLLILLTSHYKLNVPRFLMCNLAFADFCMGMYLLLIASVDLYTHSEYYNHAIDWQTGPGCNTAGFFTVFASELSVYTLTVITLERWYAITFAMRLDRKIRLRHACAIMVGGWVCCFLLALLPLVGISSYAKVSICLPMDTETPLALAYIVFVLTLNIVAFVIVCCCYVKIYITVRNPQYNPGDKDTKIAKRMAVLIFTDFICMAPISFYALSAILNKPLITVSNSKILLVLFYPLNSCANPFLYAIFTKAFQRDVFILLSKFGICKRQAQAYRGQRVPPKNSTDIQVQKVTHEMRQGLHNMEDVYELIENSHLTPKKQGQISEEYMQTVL
How it was run: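 Using 15 concentrations per compound in triplicate, cAMP production was monitored in TSHR-HEK293 cells after 30 min compound incubation at RT; HTRF reagents followed, with fluorescence intensity recorded after 1 h.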

[8] = qHTS assay to identify small molecule agonists of the hypoxia (HIF-1) signaling pathway - cell viability counter screen (AID 1224844; calls by dose curve; further: nearly all actives have a fitted effect of over 50% in size)
How it was run: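 Viability counter screen: HRE-bla ME-180 cells plated 5 hrs before compound addition, treated 17 hrs at 37C and 5% CO2, then CellTiter-Glo added after the FRET reporter read; luminescence after 30 min.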

[9] = qHTS assay to identify small molecule agonists of H2AX (AID 1224845; active means well fitted activation curve with a large enough effect in the signal ratio in the repeat runs, not every such curve was filed as active; the % refers to the signal ratio)
How it was run: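 Wild-type CHO-K1 cells plated overnight, then exposed 3 hr at 37C to compounds at 15 concentrations (0.76% DMSO). Lysed, then HTRF anti-pH2AX(S139)-cryptate/anti-H2AX-d2 detection after 24 hr at room temperature; emissions 665 and 620 nm.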

[10] = qHTS assay to identify small molecule agonists of the hypoxia (HIF-1) signaling pathway (AID 1224846; active means well fitted activation curve with a large enough effect in the signal ratio in the repeat runs, not every such curve was filed as active; the % refers to the signal ratio)
How it was run: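 Agonist mode reporter screen. ME-180 cells stably expressing bla under HRE control received test compounds in DMSO for 17 hrs (37C, 5% CO2), and beta-lactamase activity was then detected with the CCF4-AM FRET substrate.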

[11] = qHTS assay to identify small molecule agonists of H2AX - cell viability counter screen (AID 1224847; calls by dose curve; further: top concentration of the series differs between compounds; nearly all actives have a fitted effect of over 30% in size)
How it was run: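 Viability of CHO-K1 (wild type) cells after 3 hr compound exposure was measured by CellTiter-Glo luminescence.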

[12] = qHTS RealTime-Glo MT Cell Viability Assay in HEK293 cells - 32 hour (AID 1224868); further: top concentration of the series differs between compounds; nearly all actives have a fitted effect of over 50% in size
How it was run: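 Nonlytic real-time viability readout: viable cells convert prosubstrate to NanoLuc substrate, giving luminescence proportional to live cell number. HEK293, 600 cells/well, compound added after 5 h, continuous culture at 37 C.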

[13] = A CellTox Green Cytotoxicity Assay to monitor cytotoxicity in HEK293 cells - 0 hour (AID 1224869); further: nearly all actives have a fitted effect of over 50% in size
How it was run: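 Dead-cell fluorescence measured kinetically: asymmetric cyanine dye, HEK293, 600 cells/well, 5 h settle, 23 nL cpd/DMSO, 37 C, reads 0–40 h every 8 h.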

[14] = qHTS RealTime-Glo MT Cell Viability Assay in HepG2 cells - 40 hour (AID 1224870); further: nearly all actives have a fitted effect of over 50% in size
How it was run: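 HepG2 cells mixed with RealTime-Glo MT reagents (NanoLuc plus cell-permeant prosubstrate) were seeded at 600 cells/well, incubated 5 h at 37 C/5% CO2, then pinned with compounds in DMSO; nonlytic luminescence tracked viability during 40 h treatment.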

[15] = qHTS RealTime-Glo MT Cell Viability Assay in HepG2 cells - 24 hour (AID 1224867); further: nearly all actives have a fitted effect of over 50% in size
How it was run: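 Luminescence read-out: viable HepG2 cells reduce a prosubstrate to a NanoLuc substrate, giving a signal proportional to live cell number. Reads taken at 0, 8, 16, 24, 32 and 40 h of compound exposure at 37 C.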

[16] = qHTS assay to identify small molecule antagonists of the estrogen related receptor signaling pathway with the pleiotropic PPARgamma coactivator (PGC) from Tox21 10K library (AID 1224841; call rule not given here)
How it was run: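 Cells stably carrying the PGC/ERR reporter, seeded at 2,000 per well, received pin-transferred compounds 6 h post-plating. Exposure lasted 18 h at 37 C. Signal: One-Glo luminescence.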

[17] = qHTS assay to identify small molecule agonists of the estrogen related receptor signaling pathway with the pleiotropic PPARgamma coactivator (PGC) from Tox21 10K library (AID 1224842); further: nearly all actives have a fitted effect of over 15% in size
How it was run: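 PGC/ERR reporter cells (NTP line) were seeded 2,000 per well, rested 6 h at 37 C/5% CO2, then pin-dosed with compounds in DMSO for 18 h at 37 C; luciferase read by One-Glo luminescence after 30 min at room temperature.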

[18] = qHTS assay to identify small molecule antagonists of the estrogen related receptor (ERR) signaling pathway from Tox21 library (AID 1224848); further: nearly all actives have a fitted effect of over 50% in size
How it was run: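 Tox21 10K compounds in DMSO tested for ERR pathway antagonism in NTP's ERR cell line; 18 h, 37 C exposure; ONE-Glo luminescence.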

[19] = qHTS assay to identify small molecule agonists of the estrogen related receptor (ERR) signaling pathway from Tox21 library (AID 1224849; calls by dose curve; further: nearly all actives have a fitted effect of over 15% in size)
How it was run: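 Quantitative HTS in agonist format: NTP ERR cell line, compounds transferred in DMSO after 6 h plating, 18 h incubation at 37 C, ONE-Glo luminescence endpoint.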

[20] = qHTS assay to identify small molecule antagonists of the estrogen related receptor signaling pathway with the pleiotropic PPARgamma coactivator (PGC) from Tox21 10K library - cell viability counter screen (AID 1224840; active means well fitted cell-killing curve with a large enough effect in the repeat runs, not every such curve was filed as active; further: nearly all actives have a fitted effect of over 40% in size)
How it was run: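 Cell viability is measured by CellTiter-Fluor fluorescence in PGC/ERR cells that receive compounds after a 6-hour attachment period and are then incubated 17.5 hours at 37 C.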
On the % scale 0 is the no-effect control and ±100 the full control effect.

CC(C)C1CCC(O)CC1 (stereo unspecified)
inactive: Potency [1] | Potency [2] | outcome [3] | outcome [4] | Potency [5] | Potency [6] | Potency [7] | Potency [8] | Potency [9] | outcome [10] | outcome [11] | Potency [12] | outcome [13] | Potency [14]

C=C[Si](OC(C)=O)(OC(C)=O)OC(C)=O
inactive: Potency [1] | Potency [2] | outcome [3] | outcome [4] | Potency [5] | Potency [6] | Potency [8] | Potency [9] | outcome [10] | outcome [11] | outcome [15] | Potency [12] | outcome [13] | Potency [14]

CCCCCCC#CC(=O)OC
inactive: Potency [1] | Potency [2] | outcome [3] | outcome [4] | Potency [5] | Potency [6] | Potency [16] | Potency [17] | Potency [8] | outcome [10] | outcome [11] | Potency [18] | outcome [19] | outcome [15] | Potency [12] | outcome [13] | Potency [14]

CCN[C@H]1C[C@H](C)S(=O)(=O)c2sc(S(N)(=O)=O)cc21
inactive: Potency [1] | Potency [2] | outcome [3] | outcome [4] | Potency [6] | outcome [20] | Potency [7] | Potency [8] | Potency [9] | outcome [11] | outcome [15] | Potency [12] | outcome [13] | Potency [14]

CCCC[N+](C)(CCCC)CCCC
inactive: Potency [1] | Potency [2] | outcome [3] | outcome [4] | Potency [5] | Potency [6] | Potency [7] | Potency [8] | Potency [9] | outcome [10] | outcome [15] | Potency [12] | outcome [13] | Potency [14]

O=C(O)Cc1csc(-c2ccc(Cl)cc2)n1
inactive: Potency [1] | Potency [2] | outcome [3] | outcome [4] | Potency [5] | Potency [6] | Potency [7] | Potency [8] | Potency [9] | outcome [10] | outcome [11] | outcome [15] | Potency [12] | outcome [13] | Potency [14]

CC(C)C[C@@H](N)C(=O)O
inactive: viability change, negative = cytotoxic [1] 1.15% [at 19 µM] | activity change, negative = inhibition [2] -3.09% [at 23.6 µM] | viability change, negative = cytotoxic [3] 3.64% [at 19 µM] | activity change, negative = cytotoxicity [4] 0.137% [at 19 µM] | activity, negative = inhibition [5] 4.78% [at 19 µM] | viability change, negative = cytotoxic [20] -8.03% [at 19 µM] | activity, negative = inhibition [16] 0.755% [at 19 µM] | activation [17] -0.0839% [at 19 µM] | activation [7] -1.78% [at 19 µM] | activity change, negative = cytotoxicity [8] 2.77% [at 15.8 µM] | activation (H2AX phosphorylation) [9] -1.49% [at 31.6 µM] | activity change, negative = cytotoxicity [11] -4.41% [at 31.6 µM] | activity, negative = inhibition [18] 12.8% [at 19 µM] | activity change, positive = activation [19] 7.21% [at 19 µM] | activity change, negative = cytotoxicity [15] 3.14% [at 15.8 µM] | activity change, negative = cytotoxic [12] 5.13% [at 15.8 µM] | cytotoxicity [13] -0.288% [at 15.8 µM] | activity change, negative = cytotoxic [14] 2.01% [at 15.8 µM]

O=S(=O)(O)c1cc(O)c(O)c(S(=O)(=O)O)c1
inactive: Potency [1] | Potency [2] | outcome [3] | outcome [4] | Potency [5] | Potency [6] | outcome [20] | Potency [8] | outcome [10] | outcome [11] | outcome [15] | Potency [12] | outcome [13] | Potency [14]

COc1cc(C)nc(-n2nc(C)cc2OC)n1
inactive: Potency [1] | Potency [2] | outcome [3] | outcome [4] | Potency [6] | outcome [20] | Potency [16] | Potency [17] | Potency [7] | Potency [8] | Potency [9] | outcome [10] | outcome [11] | Potency [18] | outcome [19] | outcome [15] | Potency [12] | outcome [13] | Potency [14]

Cc1ccc(C(=O)c2ccccc2)cc1
inactive: Potency [1] | outcome [3] | outcome [4] | Potency [5] | outcome [20] | Potency [8] | Potency [9] | outcome [10] | outcome [15] | Potency [12] | Potency [14]
active: Potency [2] 31.7 µM

CCOc1c(N2CCOCC2)cnn(C)c1=O
inactive: Potency [1] | Potency [2] | outcome [3] | outcome [4] | outcome [20] | Potency [7] | outcome [10] | outcome [11] | outcome [15] | Potency [12] | outcome [13] | Potency [14]

CC(=O)N[C@H]1[C@H]([C@H](O)[C@H](O)CO)OC(C(=O)O)=C[C@@H]1N=C(N)N
inactive: Potency [1] | Potency [2] | outcome [3] | outcome [4] | outcome [20] | Potency [7] | Potency [8] | Potency [9] | outcome [10] | outcome [11] | Potency [12] | outcome [13] | Potency [14]

O=C(O)CNC(=O)c1ccccc1
inactive: Potency [1] | Potency [2] | outcome [3] | outcome [4] | outcome [20] | Potency [7] | Potency [8] | outcome [10] | outcome [11] | outcome [15] | Potency [12] | Potency [14]

CCC(=O)OCc1ccccc1
inactive: Potency [1] | Potency [2] | outcome [3] | outcome [4] | outcome [20] | Potency [7] | Potency [8] | outcome [15] | Potency [12] | outcome [13] | Potency [14]

CCN1C=CN(C)C1C (stereo unspecified)
inactive: Potency [1] | Potency [2] | outcome [3] | outcome [4] | outcome [20] | Potency [17] | Potency [7] | Potency [8] | Potency [9] | outcome [10] | outcome [11] | Potency [18] | outcome [19] | Potency [12] | outcome [13] | Potency [14]

Nc1ccn([C@@H]2O[C@H](CO)[C@@H](O)C2O)c(=O)n1 (stereo partly specified)
inactive: Potency [1] | Potency [2] | outcome [3] | outcome [4] | Potency [6] | Potency [16] | Potency [17] | Potency [8] | outcome [10] | outcome [11] | Potency [18] | outcome [19] | outcome [15] | Potency [12] | outcome [13] | Potency [14]
